Screens: PubChem BioAssay, The Scripps Research Institute Molecular Screening Center
IDE cell activ: boosts human insulin-degrading enzyme activity in HEK cells; FAbeta-B cleavage, fluorescence polarization; 0% vehicle, 100% cell-free pure enzyme wells; activation, % at 5.96 µM; actives 0.073% (n = 340,000); AID 493087;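 active = activation above the mean of all tested compounds plus 3 SD, set per screening campaign, cut at about 17% in these data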
Target sequence (P14735 whole entry, looked up): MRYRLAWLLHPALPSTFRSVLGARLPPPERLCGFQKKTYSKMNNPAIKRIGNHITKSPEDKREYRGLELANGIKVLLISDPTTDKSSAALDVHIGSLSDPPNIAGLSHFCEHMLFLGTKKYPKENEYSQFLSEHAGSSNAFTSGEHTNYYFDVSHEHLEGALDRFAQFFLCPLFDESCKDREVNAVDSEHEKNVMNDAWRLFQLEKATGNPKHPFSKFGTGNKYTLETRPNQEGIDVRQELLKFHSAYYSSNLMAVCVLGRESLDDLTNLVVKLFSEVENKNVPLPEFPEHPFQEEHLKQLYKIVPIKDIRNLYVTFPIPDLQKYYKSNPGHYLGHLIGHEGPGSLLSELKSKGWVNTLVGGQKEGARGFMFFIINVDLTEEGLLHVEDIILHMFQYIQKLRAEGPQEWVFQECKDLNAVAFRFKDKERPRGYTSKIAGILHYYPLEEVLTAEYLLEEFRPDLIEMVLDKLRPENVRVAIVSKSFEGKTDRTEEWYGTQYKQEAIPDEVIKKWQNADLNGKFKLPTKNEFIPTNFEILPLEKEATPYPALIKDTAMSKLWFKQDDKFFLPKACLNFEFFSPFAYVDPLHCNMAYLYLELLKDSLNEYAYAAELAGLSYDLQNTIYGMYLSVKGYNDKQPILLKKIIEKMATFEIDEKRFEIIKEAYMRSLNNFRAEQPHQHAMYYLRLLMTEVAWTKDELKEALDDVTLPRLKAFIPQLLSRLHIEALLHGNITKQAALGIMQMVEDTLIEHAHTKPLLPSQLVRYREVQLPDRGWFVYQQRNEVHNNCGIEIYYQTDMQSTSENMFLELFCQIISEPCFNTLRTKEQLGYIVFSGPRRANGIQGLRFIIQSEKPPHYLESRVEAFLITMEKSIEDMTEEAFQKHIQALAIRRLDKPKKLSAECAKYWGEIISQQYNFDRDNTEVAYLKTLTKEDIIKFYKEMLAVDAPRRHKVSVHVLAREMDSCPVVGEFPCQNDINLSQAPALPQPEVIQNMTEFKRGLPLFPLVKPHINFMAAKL
RTF Ca sens inh: cardiac RTF calcium desensitization. actives 0.12% (n = 340,000). P19429+P45379. inhibition, % at 7.15 µM. IANBD-labeled cardiac RTF, Ca2+ fluorescence;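 active = inhibition above the mean inhibition of all tested compounds plus 3 SD, cut at about 17% in these data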;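 also: assay run at fixed EC70 calcium of 1.6 mM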
IDE inh: inhibitors of human insulin-degrading enzyme in cells | P14735 | inhibition, % at 5.59 µM | actives 0.41% (n = 320,000) | AID 434962 | HEK cells, FAbetaB cleavage, fluorescence polarization;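 active = percent inhibition above the average of all tested compounds plus 3 SD, set per screening campaign, cut at about 16% in these data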;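 also: IDE supplied by intact live HEK cells; FP after avidin binding of uncleaved biotin substrate so inhibition keeps polarization high; 0% = DMSO wells and 100% = 60 µM reference IDE inhibitor Ii1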
RTF Ca sens act: cardiac RTF calcium sensitization. P19429+P45379. AID 493008. actives 0.24% (n = 340,000). IANBD-labeled TnC RTF fluorescence at EC20 calcium; 0% EC20 calcium, 100% full calcium. activation, % at 7.2 µM;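 active = activation above the mean over all tested compounds plus 3 SD, cut at about 30% in these data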;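 also: rise in fluorescence read as greater calcium sensitivity of cardiac thin filaments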
IDE inh confirm: confirmation of human insulin-degrading enzyme inhibitors in cells; shares compounds with IDE inh; HEK cells, FAbetaB cleavage, fluorescence polarization; inhibition, % at 5.59 µM; actives 51% (n = 1,200);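 active = mean inhibition across triplicate wells above the cutoff set by the earlier primary insulin-degrading enzyme screen, cut at about 16% in these data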;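 also: 0% = DMSO wells and 100% = 60 µM reference IDE inhibitor Ii1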
HEK cytotox: counter-screen for IDE inhibitors: cytotoxicity in HEK cells. HEK293 cytotoxicity, ATP luminescence. actives 28% (n = 1,200). shares compounds with IDE inh. inhibition, % at 5.59 µM. AID 449730; in the data active = inhibition above about 22%;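 also: 0% = vehicle wells and 100% = reference cytotoxic drug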
RTF Ca inh conf: cardiac RTF calcium sensitivity inhibition, confirmation | shares compounds with RTF Ca sens inh | reconstituted cardiac thin filaments, calcium sensitivity fluorescence | inhibition, % at 7.15 µM | actives 8% (n = 360) | AID 504635; in the data active = inhibition above about 18%
* = called active by the depositor; nt = no result given. Compounds with a hit are over-represented: about 0.71% of the library has one in this group of screens.

SMILES | IDE cell activ | RTF Ca sens inh | IDE inh | RTF Ca sens act | RTF Ca inh conf | others
CN(C)c1ccc(/C=C(/NC(=O)c2ccccc2Cl)C(=O)NCCN2CCOCC2)cc1 | 3 | -11 | 18* | 5 | nt | IDE inh confirm=2;HEK cytotox=11
CC(=O)N1c2cc3ccccc3cc2N(C(C)=O)c2cc3ccccc3cc21 | 3 | -1 | nt | -4 | nt
COc1cccc(/C=N/Nc2nc3ccccc3n3cnnc23)c1O | 3 | 23* | 3 | -15 | 40*
Cc1ccc(S(=O)(=O)NCCC(=O)NC2CCC(C)CC2)cc1 (configuration not stated) | 3 | -7 | 6 | -1 | nt
O=C(Nc1nnc(-c2ccccc2)o1)Nc1ccc(F)cc1F | 2 | 17* | 0 | -7 | 4
Cc1ccc(-n2c(SCc3nc4ccccc4[nH]3)nnc2-c2ccncc2)cc1 | 2 | -13 | 3 | -4 | nt
O=C1C(=Cc2ccco2)CCC1=Cc1ccco1 | 1 | 29* | nt | 3 | 60*
CNC(=O)Oc1ccc2c(c1)[C@]1(C)CCN(C)C1N2C (some centres not stated) | 6 | 17* | 1 | 0 | -3
C=CCNC(=O)Cn1c(=O)c2c(ncn2CCC(C)C)n(Cc2ccccc2)c1=O | 3 | 1 | 0 | -1 | nt
COc1cc(/C=C2\SC(=Nc3ccccc3)N(CCc3c[nH]c4ccccc34)C2=O)ccc1OC(C)C(=O)O (configuration not stated) | 6 | 35* | -1 | -20 | 4
COc1ccccc1C(=O)NCC(=O)OCC(=O)c1ccc2c(c1)-c1ccccc1C2 | -7 | -8 | 22* | 5 | nt | IDE inh confirm=6;HEK cytotox=9
Cc1nc2ncnn2c(N2CCCC(C(=O)Nc3ccc4c(c3)CCC4)C2)c1C (configuration not stated) | -34 | -8 | 17* | 2 | nt | IDE inh confirm=12;HEK cytotox=44*
Cc1cccc(NC(=O)CCN2CCCC(C)C2)c1 (configuration not stated) | 1 | 59* | 1 | 7 | -5
CC1CCCCN1C(=O)c1cc(F)c(F)cc1Cl (configuration not stated) | 4 | -6 | -1 | 0 | nt
CCOC(=O)C1=C(CSc2nc(C)cc(C)c2C#N)OC(N)=C(C#N)C1c1cccs1 (configuration not stated) | nt | nt | 23* | nt | nt | IDE inh confirm=3;HEK cytotox=5
CCc1ccc(NC(=O)CN(N=Nc2nonc2C)c2nonc2C)cc1 | 6 | 26* | -5 | 0 | -4
COc1ccc(C(CNC(=O)c2ccco2)N2CCCC2)cc1 (configuration not stated) | 2 | -20 | -1 | -4 | nt
CCc1ccc(NC(=O)c2cc(C)no2)cc1 | 3 | -3 | 6 | -1 | nt
O=C(CSc1nnc(-c2ccc(F)cc2)n1-c1ccccc1)NCCN1C(=O)CSC1=O | 0 | -6 | 2 | 5 | nt
COc1ccc(CCNc2ncnc3c2nnn3Cc2ccccc2)cc1OC | 1 | 9 | -4 | -3 | nt
COc1ccc(CC(=O)O)cc1O | 3 | 5 | 4 | -5 | nt
O=C(NN=Cc1ccccc1O)c1cccc([N+](=O)[O-])c1 | 6 | -4 | nt | 0 | nt
CSC(=NCc1ccc(F)cc1)NS(=O)(=O)c1cccs1 | -1 | 17* | 2 | -1 | 0
COc1ccc2c(c1)c1c(n2C)[C@@H]2CC=C(CO)[C@@H](C1)N2C | 2 | -4 | 1 | 7 | nt
COc1cc(/C=N/Nc2nc3ccccc3[nH]2)ccc1O | -2 | -15 | 6 | 6 | nt
SMILES | IDE cell activ | RTF Ca sens inh | IDE inh | RTF Ca sens act | RTF Ca inh conf | others
CC[C@@H](C(=O)[C@@H](C)[C@@H](O)[C@H](C)[C@@H]1O[C@@H]([C@@H](CC)C(=O)O)CC[C@@H]1C)[C@H]1O[C@]2(C=C[C@@H](O)[C@]3(CC[C@@](C)([C@H]4CC[C@](O)(CC)[C@H](C)O4)O3)O2)[C@H](C)C[C@@H]1C | 3 | 20* | nt | 2 | -2
C=C1c2cccc(O)c2C(=O)C2C(=O)[C@]3(O)C(=O)C(C(N)=O)C(=O)[C@@H](N(C)C)[C@@H]3[C@@H](O)[C@H]12 (some centres not stated) | 5 | 61* | 2 | -28 | 11
CC(CCC(=O)O)C1CCC2C3C(O)CC4CC(O)CCC4(C)C3CC(O)C12C (configuration not stated) | 4 | -10 | 6 | 0 | nt
Nc1c(C(=O)CSc2nc3ccccc3o2)c(=O)[nH]c(=O)n1C1CC1 | 27* | -2 | 3 | 3 | nt
CN1CCN(/N=C/c2ccc(Br)cc2)CC1 | 2 | 20* | -1 | -2 | -6
CC(=O)Nc1ccc2c(c1)C(C)(C)C(C)N2C (configuration not stated) | nt | nt | 0 | nt | nt
CC(OC(=O)CC1CC2CCC1C2)C(=O)Nc1cccc(S(=O)(=O)N2CCOCC2)c1 (configuration not stated) | 18* | -11 | 7 | -9 | nt
O=C(NNC(=O)c1cccc(S(=O)(=O)N2CCCCC2)c1)c1ccccc1 | 3 | 0 | 3 | 2 | nt
CCc1ccccc1NC(=O)C1(S(=O)(=O)c2ccc(C)cc2)CC1 | 1 | 17* | -2 | -7 | -1
COc1ccc(-c2cc(-c3ccc(OC)cc3)[nH]n2)cc1 | -2 | 17* | 12 | 4 | 1
C=CCN1C(=O)c2ccc(C(=O)OCC(=O)N3CCN(c4ccccc4)CC3)cc2C1=O | -6 | 21* | 6 | 4 | -3
CC(C)Cc1ccc(C(C)NC(=O)c2ccc(=O)[nH]c2)cc1 (configuration not stated) | 5 | -3 | -1 | 2 | nt
Cc1nc(/C(N)=N/OC(=O)Cc2ccccc2)no1 | -1 | 0 | 2 | 2 | nt
CC1(C)CC(=O)C(C(=S)Nc2ccccc2)=C(NC2CC(C)(C)NC(C)(C)C2)C1 | 6 | 0 | -4 | 4 | nt
COC(=O)c1cc(S(=O)(=O)N2CCN(c3ccc(OC)cc3)CC2)cn1C | 1 | -8 | 6 | -6 | nt
CCCCCCCCCCC[C@@H](C[C@@H]1OC(=O)[C@H]1CCCCCC)OC(=O)[C@H](CC(C)C)NC=O | 7 | 20* | 1 | 1 | -4
CCC(Cc1ccccc1)NS(=O)(=O)c1c(C)nc2sccn2c1=O (configuration not stated) | 1 | -1 | 0 | -4 | nt
COc1cc(C(=O)Nc2ccc(Cl)c(C(F)(F)F)c2)cc(OC)c1OC | 0 | 0 | -3 | 33* | nt
COc1ccccc1OCC(O)CO (configuration not stated) | 0 | 1 | 2 | 8 | nt
COc1cc(OC)c(NS(=O)(=O)c2cc3[nH]c(=O)c(=O)[nH]c3cc2C)cc1Cl | 6 | -6 | 3 | -3 | nt
CC1CCCCN1C(=O)c1cc(Cl)ccc1[N+](=O)[O-] (configuration not stated) | 4 | 20* | -1 | -2 | -2
